154 variants from a collection of fitness landscapes (doi:10.1126/science.1257360) can be followed below.

Over roughly 140,000 sequences, “enrichment ratio after two sorts for PhoP signalling” has its median near 0; the highest 2% begin near 11. Shown is part of a subset that was picked to be rich in the highest values.

B1: PhoQ; a variant is named by its letters at X, in order, P23837 (parent)
chain: MKKLLRLFFPLSLRVRFLLATAAVVLVLSLAYGMVALIGYSVSFDKTTFRLLRGESNLFYTLAKWENNKLHVELPENIDKQSPTMTLIYDENGQLLWAQRDVPWLMKMIQPDWLKSNGFHEIEADVNDTSLLLSGDHSIQQQLQEVREDDDDAEMTHSVAVNVYPATSRMPKLTIVVVDTIPVELKSSYMVWSWFIYVLSANLLLVIPLLWVAAWWSLRPIEALAKEVRELEEHNRELLNPATTRELTSLVRNLNRLLKSERERYDKYRTTLTDLTHSLKTPLXXLQXXLRSLRSEKMSVSDAEPVMLEQISRISQQIGYYLHRASMRGGTLLSRELHPVAPLLDNLTSALNKVYQRKGVNISLDISPEISFVGEQNDFVEVMGNVLDNACKYCLEFVEISARQTDEHLYIVVEDDGPGIPLSKREVIFDRGQRVDTLRPGQGVGLAVAREITEQYEGKIVAGESMLGGARMEVIFGRQHSAPKDE

The experiment covers variants of B1. Briefly: enrichment ratio after two sorts for PhoP signalling (ratio (wild type AVST 3.29)); higher = more functional. Conditions: with PhoP (E. coli).
In the case of SEAC, the enrichment ratio is 19.8.
The result for NIYV reads not above 0.25; that for IRLQ, not above 0.25; that for HPHQ, not above 0.25.
The result for QISV reads not above 0.25; that for SDLF, not above 0.25; that for TCEE, not above 0.25.
Consider MKWH, for which the enrichment ratio was not above 0.25.
As for QAWW, the figure is not above 0.25; as for QCDG, not above 0.25; as for YQQR, not above 0.25.
As for KSAC, the figure is not above 0.25; as for SSAC, 11.3; as for VEAC, 0.99.
For EQAC, the enrichment ratio was not above 0.25.
Consider NQAC, for which the enrichment ratio was not above 0.25.
As for SQAC, the figure is 13.4; as for KAAC, not above 0.25.
The result for TEAC reads 25.6.
The result for FSAC reads not above 0.25; that for PWYS, not above 0.25; that for WGDA, not above 0.25.
In the case of NQIK, the enrichment ratio is not above 0.25.
The result for LAQF reads not above 0.25; that for RNSM, not above 0.25; that for TQHQ, 13.8.
As for TQQF, the figure is 33.4; as for DWSM, not above 0.25; as for TQMS, 4.53.
The result for TQSM reads 23.3.
As for TQHP, the enrichment ratio is not above 0.25.
As for TQSF, the figure is 7.45.
As for TQHI, the figure is 3.97; as for TQHF, 16.2; as for TQTD, not above 0.25.
The result for NYQY reads not above 0.25; that for NTGP, not above 0.25.
For YRMS, the enrichment ratio was not above 0.25.
The result for FSKE reads not above 0.25; that for MTHL, 7.87; that for PNLT, not above 0.25.
The result for TPTL reads not above 0.25; that for SMDI, not above 0.25; that for REVG, not above 0.25.
Consider WQFM, for which the enrichment ratio was not above 0.25.
As for PAAY, the figure is not above 0.25.
The result for ENTT reads not above 0.25; that for GKMH, not above 0.25; that for KCNH, not above 0.25.
As for LNPK, the figure is not above 0.25; as for MEWI, 24.
On to NECS, for which the enrichment ratio is not above 0.25.
For the variant DECI, the enrichment ratio is not above 0.25.
As for DPCV, the figure is not above 0.25; as for DECV, 25.8.
The result for MELA reads not above 0.25.
The result for MERM reads not above 0.25; that for MECK, 27.3; that for MELS, 9.24.
MECS: the enrichment ratio was determined as 11.2.
The result for MEGM reads not above 0.25.
As for MKCS, the figure is not above 0.25.
As for VHCY, the figure is not above 0.25.
As for MPCS, the enrichment ratio is not above 0.25.
The result for PKNK reads not above 0.25; that for PCQL, not above 0.25.
Take ICAL: the enrichment ratio came out at 0.516.
The result for STWD reads not above 0.25; that for TWLL, not above 0.25.
Regarding FYED, the enrichment ratio was not above 0.25.
As for FVPW, the figure is not above 0.25.
As for NCRM, the figure is not above 0.25; as for MECA, 3; as for MECI, 12.8.
Regarding NECV, the enrichment ratio was not above 0.25.
The result for MECV reads 18.2; that for MEGD, not above 0.25; that for MMCV, 4.31.
As for DNCI, the figure is not above 0.25; as for VVVI, not above 0.25.
The result for MDLY reads not above 0.25; that for TMFE, not above 0.25; that for MWWC, not above 0.25.
As to SMAT, the enrichment ratio turned out to be 7.92.
As for SMRY, the figure is not above 0.25; as for SMYI, not above 0.25; as for SMAG, 11.3.
For SMGD, the enrichment ratio is 1.08.
As for SMTG, the figure is 5.2.
The result for SMAI reads 13.5; that for SMAN, 6.01; that for SMGY, 7.3.
In the case of SMVG, the enrichment ratio was 8.8.
The result for SMAY reads 25.3.
As for SMAS, the enrichment ratio stood at 11.6.
As for HEDR, the figure is not above 0.25; as for DAFY, not above 0.25.
As for QNHA, the figure is not above 0.25.
The result for MIDS reads not above 0.25.
With PWKL, the enrichment ratio was not above 0.25.
The result for HVPL reads not above 0.25.
The result for VFFI reads not above 0.25.
Regarding KESQ, the enrichment ratio is not above 0.25.
The result for HGIC reads not above 0.25; that for TKCM, 46.1.
As for KKCM, the figure is not above 0.25; as for AICM, 6.05.
The result for HKCM reads not above 0.25; that for MKCM, not above 0.25; that for AKCM, 15.6.
Turning to SKKH, the enrichment ratio was not above 0.25.
The result for PYDF reads not above 0.25; that for MIQV, not above 0.25; that for GAMG, not above 0.25.
As to ISLA, the enrichment ratio is not above 0.25.
As for TSLI, the figure is 11.8; as for FALS, 8.07.
As for RSLI, the figure is not above 0.25; as for VSLA, 0.756.
As for ISLT, the figure is 0.863; as for MMLI, not above 0.25.
FALA: the enrichment ratio was 5.9.
The result for ISLI reads 11.2.
The result for FALI reads 15.1; that for NSLI, 4.88.
The result for VSLI reads 14; that for ENRC, not above 0.25; that for VSCH, 2.85.
Consider TYRA, for which the enrichment ratio is not above 0.25.
The result for DETW reads not above 0.25; that for WTDY, not above 0.25.
The result for PCSF reads not above 0.25; that for NFAL, not above 0.25; that for WRVV, not above 0.25.
As for KSLI, the figure is not above 0.25.
Regarding FCLI, the enrichment ratio was 7.58.
As for FSLI, the figure is 12.9; as for PMYI, not above 0.25.
Take SDIH: the enrichment ratio is 2.15.
As for KKIH, the figure is not above 0.25; as for SQIH, 12.4.
The result for SCIH reads 1.7; that for HKIH, not above 0.25.
For the variant TKIH, the enrichment ratio came to 15.7.
Turning to GFSR, the enrichment ratio was not above 0.25.
The result for REWS reads not above 0.25.
Consider WQHV, for which the enrichment ratio was not above 0.25.
The result for ASQY reads not above 0.25.
As for LEFA, the figure is 1.62; as for LEFC, 12.9.
As for LEFP, the figure is not above 0.25.
On to LEWC, for which the enrichment ratio is 17.6.
For the variant LRWC, the enrichment ratio was not above 0.25.
As for LLWC, the figure is not above 0.25.
